The full data set covers some 7,900 targets. This sample favours those with a hit. About 0.6% of all pairs of compound and target were hits.
Experiments:
Test in all cases: log2 fold change, soluble protein after heating vs DMSO (PISA); higher = thermal stabilisation; K562 cells, 10 uM, 30 min; active = over 0.2 and 3.5 SD of the protein, either way, in both replicates (recomputed)
erlotinib = compound: C#Cc1cccc(Nc2ncnc3cc(OCCOC)c(OCCOC)cc23)c1 [erlotinib]
Method in brief: (§1)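 K562 cells at 2×10^6 cells/mL were treated with 10 μM compound for 30 min. Aliquots were heated for 3 min across 48°C-58°C, pooled, and extracted in PBS with 0.5% NP-40 at 4°C; soluble protein was the supernatant after 21,000xg for 90 min. Soluble protein was quantified by TMTpro 16plex LC-MS/MS with channel sums equalised, and reported as log2 fold change in thermal stability against DMSO controls, with values from duplicates.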

[1] = compound: C/C(=N\NC(=O)C1=CC(=CC=C1)S(=O)(=O)N2CCOCC2)/C3=C(C=CC(=C3)Cl)O
Method in brief: as §1

[2] = compound: C1=CC(=C(C=C1Cl)C2=NC3=NC=CN=C3C(=N2)NC4=CC=NC=C4)F
Method in brief: as §1

[3] = compound: C1=CC(=CC=C1C2=NC3=C(N2)C=C(C=C3)C(=O)N)OC4=CC=C(C=C4)Cl
Method in brief: as §1

[4] = compound: C1=CC2=C(C=CC(=C2)/C=C\3/C(=O)NC(=NCC4=CC=CS4)S3)N=C1
Method in brief: as §1

[5] = compound: C1=CC2=NC=CN=C2C=C1/C=C/3\C(=O)NC(=O)S3
Method in brief: as §1

[6] = compound: C1=CC=C(C=C1)C2=NC(=C(N2)C3=CC=NC=C3)C4=CC(=C(C=C4)Cl)O
Method in brief: as §1

[7] = compound: C1=CC=C2C(=C1)C3=NNC4=CC=CC(=C43)C2=O
Method in brief: as §1

[8] = compound: C1CCN(C1)C(=O)NC2=CC=CC(=C2)NC3=NC=C(C(=N3)NCCC4=CN=CN4)Br
Method in brief: as §1

[9] = compound: C1CN(CCC1(CC2=CC=C(C=C2)Cl)N)C3=NC=NC4=C3C=CN4
Method in brief: as §1

Measured: log2 fold change

OGFOD2 (UniProt Q6N063)
active: [1] -0.283
inactive: erlotinib -0.051 | [2] -0.047 | [3] 0.011 | [4] 0.089 | [5] 0.14 | [6] 0.004 | [7] 0.041 | [8] 0.023 | [9] 0.017

NUP210 (UniProt Q8TEM1)
inactive: erlotinib 0.021 | [1] 0.004 | [2] 0.06 | [3] -0.004 | [4] 0.011 | [5] 0.015 | [6] -0.018 | [7] -0.186 | [8] -0.009 | [9] 0.012

NDUFA4 (UniProt O00483)
UniProt O00483, sequence (O00483 whole entry, looked up): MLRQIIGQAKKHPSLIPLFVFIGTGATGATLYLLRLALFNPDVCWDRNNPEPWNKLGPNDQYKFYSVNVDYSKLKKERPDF
inactive: erlotinib -0.134 | [1] 0.002 | [2] 0.258 | [3] 0.042 | [4] 0.047 | [5] 0.072 | [6] 0.038 | [7] 0.011 | [8] 0.086 | [9] -0.017

NCAPG (UniProt Q9BPX3)
inactive: erlotinib -0.007 | [1] 0.114 | [2] 0.013 | [3] -0.03 | [4] 0.005 | [5] 0.002 | [6] 0.027 | [7] 0.043 | [8] -0.044 | [9] -0.104

OPHN1 (UniProt O60890)
inactive: erlotinib 0.022 | [1] -0.155 | [2] 0.101 | [3] -0.009 | [4] 0.24 | [5] 0.03 | [6] -0.007 | [7] 0.039 | [8] 0.044 | [9] 0.04

MND1 (UniProt Q9BWT6)
UniProt Q9BWT6, sequence (Q9BWT6 whole entry, looked up): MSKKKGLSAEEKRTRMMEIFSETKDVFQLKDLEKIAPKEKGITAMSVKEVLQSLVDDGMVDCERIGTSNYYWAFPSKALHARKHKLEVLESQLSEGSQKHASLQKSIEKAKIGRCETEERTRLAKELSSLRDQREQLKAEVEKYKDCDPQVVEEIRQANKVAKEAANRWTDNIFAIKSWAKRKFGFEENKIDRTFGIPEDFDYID
inactive: erlotinib -0.068 | [1] 0.034 | [2] -0.003 | [3] -0.002 | [4] -0.011 | [5] 0.015 | [6] -0.019 | [7] 0.009 | [8] -0.081 | [9] -0.017

NEK3 (UniProt P51956)
UniProt P51956, sequence (P51956 whole entry, looked up): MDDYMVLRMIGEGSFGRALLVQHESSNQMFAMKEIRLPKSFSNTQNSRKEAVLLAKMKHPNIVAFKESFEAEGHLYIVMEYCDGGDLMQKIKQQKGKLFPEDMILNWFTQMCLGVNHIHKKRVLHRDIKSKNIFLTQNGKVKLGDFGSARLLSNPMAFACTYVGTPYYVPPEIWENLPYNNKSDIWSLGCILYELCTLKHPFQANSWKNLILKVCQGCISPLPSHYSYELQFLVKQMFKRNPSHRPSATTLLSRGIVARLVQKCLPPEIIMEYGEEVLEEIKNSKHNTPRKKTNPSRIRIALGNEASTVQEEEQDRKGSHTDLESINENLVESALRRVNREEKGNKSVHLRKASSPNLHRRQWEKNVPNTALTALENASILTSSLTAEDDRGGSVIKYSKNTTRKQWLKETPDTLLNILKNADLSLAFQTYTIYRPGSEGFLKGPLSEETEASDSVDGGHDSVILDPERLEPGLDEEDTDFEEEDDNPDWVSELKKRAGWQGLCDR
inactive: erlotinib 0.003 | [1] -0.011 | [2] 0.096 | [3] 0.06 | [4] -0.063 | [6] 0.039 | [7] -0.05 | [8] -0.141 | [9] 0.103

MRPS6 (UniProt P82932)
inactive: erlotinib 0.001 | [1] 0.006 | [2] 0.006 | [3] 0.088 | [4] 0.01 | [5] 0.112 | [6] 0.128 | [7] 0.079 | [8] -0.039 | [9] -0.093

NAGPA (UniProt Q9UK23)
inactive: erlotinib 0.046 | [1] 0.023 | [2] 0.046 | [3] 0.056 | [4] 0.033 | [5] -0.018 | [7] -0.025 | [8] -0.013 | [9] 0.148

NGLY1 (UniProt Q96IV0)
UniProt Q96IV0, sequence (Q96IV0 whole entry, looked up): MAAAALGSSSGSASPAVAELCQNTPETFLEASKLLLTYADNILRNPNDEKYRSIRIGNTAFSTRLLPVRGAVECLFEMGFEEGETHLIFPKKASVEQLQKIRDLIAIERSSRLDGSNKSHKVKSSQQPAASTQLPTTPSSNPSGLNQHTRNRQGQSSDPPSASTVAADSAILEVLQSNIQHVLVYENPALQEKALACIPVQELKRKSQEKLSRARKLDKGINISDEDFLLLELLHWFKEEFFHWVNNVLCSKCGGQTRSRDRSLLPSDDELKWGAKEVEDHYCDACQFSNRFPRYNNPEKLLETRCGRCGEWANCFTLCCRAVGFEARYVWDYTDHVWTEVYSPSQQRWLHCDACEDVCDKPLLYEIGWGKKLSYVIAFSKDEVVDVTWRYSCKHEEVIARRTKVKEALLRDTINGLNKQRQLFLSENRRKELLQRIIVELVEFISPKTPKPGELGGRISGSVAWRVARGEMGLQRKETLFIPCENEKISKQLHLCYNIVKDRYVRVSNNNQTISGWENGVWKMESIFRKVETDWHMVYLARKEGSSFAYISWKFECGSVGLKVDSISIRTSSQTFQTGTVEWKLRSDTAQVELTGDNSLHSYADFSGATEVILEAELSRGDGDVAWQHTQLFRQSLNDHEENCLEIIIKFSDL
inactive: erlotinib 0.035 | [1] -0.06 | [2] -0.036 | [3] -0.014 | [4] 0.17 | [5] 0.023 | [6] -0.001 | [7] 0.045 | [8] -0.023 | [9] -0.024

NNMT (UniProt P40261)
UniProt P40261, sequence (P40261 whole entry, looked up): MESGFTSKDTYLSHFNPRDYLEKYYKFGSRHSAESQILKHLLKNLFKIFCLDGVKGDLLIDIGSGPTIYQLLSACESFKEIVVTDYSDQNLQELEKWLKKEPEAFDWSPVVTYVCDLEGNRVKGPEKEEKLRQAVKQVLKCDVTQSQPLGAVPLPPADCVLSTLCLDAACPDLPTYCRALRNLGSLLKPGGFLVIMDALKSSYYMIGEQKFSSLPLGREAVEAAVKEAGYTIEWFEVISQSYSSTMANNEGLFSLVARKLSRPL
inactive: erlotinib 0.037 | [1] 0.062 | [2] 0.123 | [3] 0.021 | [4] 0.074 | [5] 0 | [7] 0.028 | [8] 0.045 | [9] 0.043

NBN (UniProt O60934)
UniProt O60934, sequence (O60934 whole entry, looked up): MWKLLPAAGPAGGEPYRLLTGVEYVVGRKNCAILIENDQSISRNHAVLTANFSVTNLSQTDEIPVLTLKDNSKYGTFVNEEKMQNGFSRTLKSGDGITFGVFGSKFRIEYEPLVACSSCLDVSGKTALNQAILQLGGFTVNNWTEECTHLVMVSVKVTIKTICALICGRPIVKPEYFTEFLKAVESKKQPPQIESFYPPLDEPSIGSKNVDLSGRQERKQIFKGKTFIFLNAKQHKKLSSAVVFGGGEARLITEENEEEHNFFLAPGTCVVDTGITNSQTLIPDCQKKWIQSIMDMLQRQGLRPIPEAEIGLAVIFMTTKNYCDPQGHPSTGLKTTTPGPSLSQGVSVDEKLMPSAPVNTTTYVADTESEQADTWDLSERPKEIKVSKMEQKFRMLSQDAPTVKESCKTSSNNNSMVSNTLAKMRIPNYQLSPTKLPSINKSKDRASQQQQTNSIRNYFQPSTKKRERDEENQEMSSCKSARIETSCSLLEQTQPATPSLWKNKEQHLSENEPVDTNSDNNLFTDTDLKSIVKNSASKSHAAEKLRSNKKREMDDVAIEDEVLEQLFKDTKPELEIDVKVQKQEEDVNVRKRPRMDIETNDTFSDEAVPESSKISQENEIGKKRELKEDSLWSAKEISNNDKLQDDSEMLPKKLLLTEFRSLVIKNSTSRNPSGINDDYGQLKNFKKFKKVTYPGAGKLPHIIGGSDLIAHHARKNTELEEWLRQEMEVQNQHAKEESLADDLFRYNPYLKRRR
inactive: erlotinib 0.064 | [1] 0.087 | [2] 0.06 | [3] 0.033 | [4] 0.005 | [5] 0.028 | [6] 0.012 | [7] 0.002 | [8] -0.029 | [9] 0.037

NAA38 isoform 2 (UniProt Q9BRA0)
UniProt Q9BRA0, sequence (Q9BRA0 whole entry, looked up): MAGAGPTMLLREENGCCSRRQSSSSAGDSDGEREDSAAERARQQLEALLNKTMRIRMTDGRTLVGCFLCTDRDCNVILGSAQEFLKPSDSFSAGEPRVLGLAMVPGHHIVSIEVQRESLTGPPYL
inactive: erlotinib 0.139 | [1] 0.083 | [2] 0.092 | [3] -0.003 | [4] 0.034 | [5] 0.015 | [6] 0.044 | [7] -0.016 | [8] -0.009 | [9] 0.082

ORC5 (UniProt O43913)
inactive: erlotinib 0.089 | [1] 0.177 | [3] 0.046 | [4] 0.05 | [5] 0.062 | [6] 0.031 | [7] 0.01 | [8] -0.13 | [9] -0.026

MRPS16 (UniProt Q9Y3D3)
inactive: erlotinib -0.126 | [1] 0 | [2] -0.025 | [3] 0.159 | [4] 0.014 | [5] 0.079 | [6] 0.117 | [7] 0.044 | [8] -0.085 | [9] -0.097

OAT (UniProt P04181)
UniProt P04181, sequence (P04181 whole entry, looked up): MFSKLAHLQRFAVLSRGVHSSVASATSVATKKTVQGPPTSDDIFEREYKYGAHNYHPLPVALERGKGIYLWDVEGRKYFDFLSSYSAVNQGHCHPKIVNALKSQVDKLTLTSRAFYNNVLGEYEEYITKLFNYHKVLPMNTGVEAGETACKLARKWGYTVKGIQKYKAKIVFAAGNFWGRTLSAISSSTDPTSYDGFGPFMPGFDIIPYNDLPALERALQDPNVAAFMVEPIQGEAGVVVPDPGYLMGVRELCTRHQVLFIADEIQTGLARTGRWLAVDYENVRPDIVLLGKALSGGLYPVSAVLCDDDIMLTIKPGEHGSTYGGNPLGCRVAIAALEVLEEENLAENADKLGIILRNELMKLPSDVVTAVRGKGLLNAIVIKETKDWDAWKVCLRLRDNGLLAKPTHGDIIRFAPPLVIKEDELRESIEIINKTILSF
inactive: erlotinib 0.063 | [1] 0.099 | [2] 0.045 | [3] -0.091 | [4] 0.042 | [5] -0.151 | [6] -0.183 | [7] -0.001 | [8] -0.037 | [9] -0.023

MRPL47 (UniProt Q9HD33)
inactive: erlotinib -0.189 | [1] -0.107 | [2] -0.098 | [3] 0.096 | [4] -0.002 | [5] -0.047 | [6] -0.012 | [7] 0.094 | [8] -0.004 | [9] -0.273

MXRA7 (UniProt P84157)
inactive: erlotinib -0.052 | [1] -0.109 | [2] -0.083 | [3] 0.047 | [4] -0.067 | [5] 0.018 | [6] -0.033 | [7] 0.037 | [8] -0.038 | [9] 0.013

NPM3 (UniProt O75607)
UniProt O75607, sequence (O75607 whole entry, looked up): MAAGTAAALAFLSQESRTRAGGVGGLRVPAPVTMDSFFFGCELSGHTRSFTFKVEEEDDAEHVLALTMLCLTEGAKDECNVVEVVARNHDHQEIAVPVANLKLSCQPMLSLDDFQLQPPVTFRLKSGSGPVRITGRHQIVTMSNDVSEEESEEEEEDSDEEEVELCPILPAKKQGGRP
inactive: erlotinib -0.083 | [1] -0.104 | [3] 0.02 | [4] -0.184 | [5] 0.04 | [6] -0.025 | [7] -0.022 | [8] -0.054 | [9] -0.087

NELFCD (UniProt Q8IXH7)
UniProt Q8IXH7, sequence (Q8IXH7 whole entry, looked up): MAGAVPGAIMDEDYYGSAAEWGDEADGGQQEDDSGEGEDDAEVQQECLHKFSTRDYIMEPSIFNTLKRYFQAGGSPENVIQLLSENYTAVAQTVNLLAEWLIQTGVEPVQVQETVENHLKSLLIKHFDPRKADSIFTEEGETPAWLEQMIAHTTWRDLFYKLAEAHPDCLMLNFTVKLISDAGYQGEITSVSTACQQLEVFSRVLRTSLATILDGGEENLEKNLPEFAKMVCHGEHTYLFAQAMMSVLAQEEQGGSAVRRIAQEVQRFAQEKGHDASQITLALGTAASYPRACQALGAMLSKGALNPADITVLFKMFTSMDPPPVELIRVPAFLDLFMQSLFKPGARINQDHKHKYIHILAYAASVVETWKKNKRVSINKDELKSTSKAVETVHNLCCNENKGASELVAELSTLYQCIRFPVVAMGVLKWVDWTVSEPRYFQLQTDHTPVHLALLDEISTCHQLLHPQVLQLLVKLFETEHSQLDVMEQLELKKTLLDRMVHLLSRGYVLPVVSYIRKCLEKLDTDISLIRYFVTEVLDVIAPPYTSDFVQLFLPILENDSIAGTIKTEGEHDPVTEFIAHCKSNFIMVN
inactive: erlotinib 0.096 | [1] 0.034 | [2] 0.121 | [3] -0.154 | [4] 0.056 | [5] 0.031 | [7] 0.06

NTMT1 (UniProt Q9BV86)
UniProt Q9BV86, sequence (Q9BV86 whole entry, looked up): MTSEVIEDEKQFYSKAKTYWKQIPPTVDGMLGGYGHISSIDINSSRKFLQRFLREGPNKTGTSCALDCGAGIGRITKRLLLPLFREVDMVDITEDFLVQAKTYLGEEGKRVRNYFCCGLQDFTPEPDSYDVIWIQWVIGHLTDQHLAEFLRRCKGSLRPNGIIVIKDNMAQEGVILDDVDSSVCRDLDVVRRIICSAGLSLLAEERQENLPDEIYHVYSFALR
inactive: erlotinib 0.039 | [1] 0.13 | [2] 0.086 | [3] 0.002 | [4] 0.039 | [5] 0.032 | [6] 0.006 | [7] 0.086 | [8] -0.101 | [9] 0.151

NOLC1 isoform 2 (UniProt Q14978)
inactive: erlotinib 0.022 | [1] 0.036 | [2] -0.051 | [3] -0.005 | [4] -0.11 | [5] 0.024 | [6] -0.034 | [7] -0.171 | [8] -0.177 | [9] 0

MT-ND2 (UniProt P03891)
UniProt P03891, sequence (P03891 whole entry, looked up): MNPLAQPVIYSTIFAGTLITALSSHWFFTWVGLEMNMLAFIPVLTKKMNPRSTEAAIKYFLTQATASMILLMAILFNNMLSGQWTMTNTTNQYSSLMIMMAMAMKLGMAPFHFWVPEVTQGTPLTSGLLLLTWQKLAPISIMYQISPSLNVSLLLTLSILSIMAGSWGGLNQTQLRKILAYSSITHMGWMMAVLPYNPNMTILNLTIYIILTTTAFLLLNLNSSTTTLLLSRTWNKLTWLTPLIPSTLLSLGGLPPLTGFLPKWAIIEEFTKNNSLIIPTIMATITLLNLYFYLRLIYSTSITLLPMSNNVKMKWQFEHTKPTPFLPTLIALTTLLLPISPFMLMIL
inactive: erlotinib -0.067 | [1] -0.063 | [3] 0.062 | [4] -0.108 | [5] 0.104 | [6] 0.116 | [7] 0.044 | [8] -0.016 | [9] -0.093

NAPG (UniProt Q99747)
inactive: erlotinib 0.081 | [1] 0.134 | [2] 0.072 | [3] -0.019 | [4] 0.021 | [5] 0.038 | [6] -0.009 | [7] 0.033 | [8] -0.037 | [9] -0.016

MT-ND1 (UniProt P03886)
inactive: erlotinib -0.075 | [1] 0.031 | [2] -0.028 | [3] 0.097 | [4] -0.005 | [5] 0.032 | [6] 0.053 | [7] 0.12 | [8] -0.187 | [9] 0.018

NDUFB1 (UniProt O75438)
inactive: erlotinib -0.015 | [1] -0.016 | [2] 0.209 | [3] 0.053 | [4] -0.102 | [5] 0.039 | [7] 0.079 | [8] -0.05 | [9] -0.006

MON2 isoform 5 (UniProt Q7Z3U7)
inactive: erlotinib 0.034 | [1] 0.034 | [2] 0.072 | [3] -0.019 | [4] 0.016 | [5] 0.015 | [6] 0.015 | [7] 0.007 | [8] -0.019 | [9] 0.004

NMD3 (UniProt Q96D46)
active: [9] -0.281
inactive: erlotinib 0.025 | [1] 0.011 | [2] 0.052 | [3] 0.023 | [4] 0.009 | [5] -0.02 | [6] 0.05 | [7] 0.013 | [8] 0.064

MON1B (UniProt Q7L1V2)
UniProt Q7L1V2, sequence (Q7L1V2 whole entry, looked up): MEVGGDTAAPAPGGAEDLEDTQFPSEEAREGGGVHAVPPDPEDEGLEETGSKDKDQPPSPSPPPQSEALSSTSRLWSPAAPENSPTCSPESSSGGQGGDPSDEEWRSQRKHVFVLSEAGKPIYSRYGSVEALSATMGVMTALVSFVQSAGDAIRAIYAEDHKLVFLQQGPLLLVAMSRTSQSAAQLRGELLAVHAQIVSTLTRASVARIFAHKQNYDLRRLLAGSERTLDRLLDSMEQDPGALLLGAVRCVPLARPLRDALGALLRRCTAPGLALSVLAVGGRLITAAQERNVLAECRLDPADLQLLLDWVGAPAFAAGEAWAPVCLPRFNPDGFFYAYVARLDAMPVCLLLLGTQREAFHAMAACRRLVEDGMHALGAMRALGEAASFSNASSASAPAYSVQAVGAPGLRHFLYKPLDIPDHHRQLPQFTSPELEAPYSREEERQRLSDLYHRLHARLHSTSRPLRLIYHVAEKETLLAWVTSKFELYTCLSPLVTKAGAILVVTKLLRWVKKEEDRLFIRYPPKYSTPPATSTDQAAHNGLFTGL
inactive: erlotinib 0.016 | [1] 0.04 | [2] -0.021 | [3] 0.023 | [4] 0.089 | [5] -0.01 | [6] 0.066 | [7] -0.004 | [8] -0.005 | [9] -0.006

NARS2 (UniProt Q96I59)
inactive: erlotinib 0.037 | [1] 0.065 | [2] 0.07 | [3] 0.008 | [4] -0.018 | [5] -0.004 | [6] 0.053 | [7] 0.017 | [8] -0.002 | [9] -0.083

MLST8 (UniProt Q9BVC4)
inactive: erlotinib -0.021 | [1] 0.049 | [2] -0.004 | [3] 0.102 | [4] 0.116 | [5] -0.026 | [7] -0.111 | [8] -0.035 | [9] -0.105

— the supplement of paper PMC10849652
